# Experimental data: PubChem BioAssay AID588382 (National Center for Advancing Translational Sciences (NCATS), 2011)
# Among all 1,300 compounds or so, about 150 (12%) were called active. A call without a number means that no potency is given here. About 30% were inconclusive and are not listed. The sample holds actives, similar compounds and a random draw of the others, so the mix is not that of the screen. The call rests on the fitted dose curve; in most records, active means well fitted cell-killing curve with a large enough effect; inconclusive means small, poorly fitted or top-dose-only effect, or effect the other way; inactive means flat fitted curve, though single readings scatter.
# Assay: qHTS of small molecules that selectively kill Giardia lamblia: Hit Validation in HepG2 cytotox;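 further: compound exposure lasted overnight at 37 deg C; nearly all actives have a fitted effect of over 55% in size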
# Conditions: cell viability; Potency: HepG2 cytotoxicity; series mostly up to 38.3 µM
# Method in brief: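 Counterscreen cytotoxicity: ATPLite luminescence (15 min, room temperature) measured in HepG2 cells exposed overnight at 37 deg C to pin-transferred compound (23 nL) after overnight pre-incubation.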
# Potency means the concentration at half of the fitted maximal effect.
row,SMILES,Potency
1,O=C(Nc1ccc(Cc2ccncc2)cc1)c1ccc([N+](=O)[O-])o1,6.56 µM (active)
2,Cc1cnc([N+](=O)[O-])n1CCOC(=O)NC(=O)c1cccc(F)c1,inactive
3,O=C(CSc1nnc(NC(=O)c2ccccc2)s1)NCc1ccco1,2.07 µM (active)
4,O=C(N/N=C/c1cc2c(cc1[N+](=O)[O-])OCO2)c1ccccn1,inactive
5,COc1cc2c(c3oc(-c4ccccc4)cc(=O)c13)C=CC(C)(C)O2,inactive
6,CCOC(=O)c1cc([N+](=O)[O-])sc1NC(=O)CC,inactive
7,COCCNc1cc(NCCOC)c([N+](=O)[O-])cc1[N+](=O)[O-],inactive
8,COc1cc2c(cc1OC)CN(C(=O)c1ccc([N+](=O)[O-])o1)CC2,inactive
9,COc1ccc2cc(-c3cc(C(=O)OCC(=O)Nc4c(C)n(C)n(-c5ccccc5)c4=O)c4ccccc4n3)ccc2c1,0.464 µM (active)
10,CN(C(=O)c1ccc(F)c(S(=O)(=O)N2CCOCC2)c1)C1CCCCC1,inactive
11,FC(F)(F)c1ccc2c(c1)N1CCCC1CN2 (stereo not given),inactive
12,Nc1ncnc2c1ncn2C1O[C@H](CO)[C@@H](O)[C@@H]1O (stereo not given in full),inactive
13,Cc1ccc(C2=NCCn3c2c2ccc([N+](=O)[O-])cc2[n+]3[O-])cc1,inactive
14,CC1=NN(c2nc3ccccc3[nH]2)C(=O)/C1=C/N(C)C,0.927 µM (active)
15,O=[N+]([O-])c1ccc(Oc2cccc(Br)c2)c2ccncc12,inactive
16,C[C@H]1CN=C(N(C)C)N1CCC1CCCC1,inactive
17,NNC(=O)c1cccc(Cn2cc(Br)c([N+](=O)[O-])n2)c1,inactive
18,Cc1ccc(S(=O)(=O)N2[C@@H](c3ccc(Cl)cc3)C(C(=O)O)=C[C@H]2CC2CCCC2)cc1,inactive
19,CC1CCN(c2c([N+](=O)[O-])nn(-c3ccc4c(c3)OCCO4)[n+]2[O-])CC1,inactive
20,C[C@@H]1CN([C@@H](C)CO)C(=O)c2cccc(NS(=O)(=O)c3cccs3)c2O[C@H]1CN(C)Cc1ccc(C(F)(F)F)cc1,inactive
21,COc1cc2nc(N3CCN(C)CC3)nc(NC(C)C)c2cc1OC,inactive
22,Cc1ccc(C(=O)Nc2ncc([N+](=O)[O-])s2)cc1,6.56 µM (active)
23,Cc1cc(N)ccc1N=Nc1c(C)n(C)n(-c2ccccc2)c1=O,inactive
24,O=[N+]([O-])c1ccccc1S(=O)(=O)Oc1ccccc1/C=N/n1cnnc1,inactive

row,SMILES,Potency
1,COc1cccc([C@@H]2CC=C(C(=O)O)[C@H](c3cccc(Cl)c3)N2S(=O)(=O)c2ccc(C)cc2)c1,inactive
2,O=C(COc1cccnc1[N+](=O)[O-])NCCc1ccc(Cl)cc1Cl,inactive
3,COc1ccccc1-n1cc2c([N+](=O)[O-])cc([N+](=O)[O-])cc2n1,inactive
4,Cc1ccc(Nc2ccc([N+](=O)[O-])nc2[N+](=O)[O-])cc1,inactive
5,COc1ccc(-n2nc([N+](=O)[O-])c(=NCCc3ccc(C)cc3)n2O)cc1,inactive
6,CC(=O)c1c(C)n([O-])c2cc(C)ccc2[n+]1=O,inactive
7,CN(C(=O)CSc1nc2ccc([N+](=O)[O-])cc2s1)C1CCS(=O)(=O)C1 (stereo not given),inactive
8,Cc1cccc(-n2nc([N+](=O)[O-])c(=NCc3cccnc3)n2O)c1,inactive
9,CCc1nc2cc([N+](=O)[O-])c([N+](=O)[O-])cc2[nH]1,inactive
10,Cc1cc(N2CCN(C)CC2)nc2ccc(NC(=S)N3CCN(c4ccc(Cl)cc4)CC3)cc12,inactive
11,O=C1S/C(=C\c2ccc(O)c([N+](=O)[O-])c2)C(=O)N1Cc1cccc([N+](=O)[O-])c1,inactive
12,O=[N+]([O-])c1nn(-c2ccc3c(c2)OCCO3)n(O)c1=Nc1ccc(Cl)cc1,inactive
13,CCCC(=O)NC(=S)NNC(=O)c1ccc([N+](=O)[O-])cc1,inactive
14,O=C(NCc1ccccn1)C1CCCN(S(=O)(=O)c2cc(Cl)ccc2Cl)C1 (stereo not given),3.69 µM (active)
15,O=C1C2C3C=CC(C3)C2C(=O)N1Nc1ccc([N+](=O)[O-])cc1[N+](=O)[O-] (stereo not given),inactive
16,COC(=O)c1ccc(Cn2cc(C(F)(F)F)cc([N+](=O)[O-])c2=O)cc1,inactive
17,O=C1OC(CN(Cc2ccccc2)Cc2ccccc2)CN1N=Cc1ccc([N+](=O)[O-])o1 (stereo not given),inactive
18,Cn1cc([N+](=O)[O-])c(C(=O)Nc2sc3c(c2C#N)CCC3)n1,2.33 µM (active)
19,CCCCNC(=O)/C(=C\c1ccc([N+](=O)[O-])o1)NC(=O)c1ccccc1,inactive
20,COc1ccc(C)cc1NC(=O)c1cc(S(=O)(=O)N2CCCC2)cn1C,inactive
21,COc1ccc2c3n([n+]([O-])c2c1)CCN=C3c1ccc(C)cc1,inactive
22,COC(=O)c1sc(NC(=O)c2ccc([N+](=O)[O-])o2)c(C#N)c1C,inactive
23,CCOc1ccc2nc(NC(=O)c3c([N+](=O)[O-])cnn3CC)sc2c1,inactive
24,O=C(Nc1ccccc1O)c1ccc([N+](=O)[O-])cc1,inactive

row,SMILES,Potency
1,O=[N+]([O-])c1cc(/C=N/Nc2nc(N3CCCCC3)nc(N3CCCCC3)n2)ccc1O,inactive
2,OC(COc1cccc2ccccc12)CN1CCN(c2ccc(Cl)cc2)CC1 (stereo not given),inactive
3,CCOC(=O)c1c(C)[nH]c2c1-c1ccccc1C(=O)C2=O,2.61 µM (active)
4,COc1ccc(NC(=O)c2ccc([N+](=O)[O-])cc2[N+](=O)[O-])c(OC)c1,inactive
5,Cc1ccc(CN=c2c([N+](=O)[O-])nn(-c3ccc4c(c3)OCCO4)n2O)cc1,inactive
6,O=C(COc1cccnc1[N+](=O)[O-])Nc1cc(S(=O)(=O)N2CCCCC2)ccc1Cl,inactive
7,COc1ccc(C(=O)c2c3ccc(C(F)(F)F)cc3[n+]([O-])n2CCCN)cc1,inactive
8,COc1ccc(S(=O)(=O)N2CCCCC2)cc1NC(=O)c1ccc([N+](=O)[O-])o1,3.29 µM (active)
9,CCc1ccc(-c2nc3c(=O)n(C)c(=O)nc-3n(CC)n2)cc1,1.85 µM (active)
10,Cc1ccc(NC(=O)COc2cccnc2[N+](=O)[O-])cc1S(=O)(=O)N1CCCCC1,inactive
11,O=C(Nc1ccc(N2CCN(Cc3ccccc3F)CC2)cc1)c1ccc([N+](=O)[O-])o1,2.93 µM (active)
12,O=C1NC(=S)S/C1=C\C=C\c1ccc([N+](=O)[O-])o1,3.29 µM (active)
13,O=[N+]([O-])C(/C=C(/Cl)[N+](=O)[O-])=C(N1CCCCC1)N1CCCCC1,inactive
14,Cc1ccc(S(=O)(=O)N2CC(C(=O)O)=CC[C@H]2c2ccc(Cl)cc2)cc1,inactive
15,O=C(Nc1nc2c(F)cccc2s1)c1ccc([N+](=O)[O-])o1,inactive
16,Cc1nc2ccccc2n1/N=C/c1ccc([N+](=O)[O-])s1,16.5 µM (active)
17,Cc1cc(=S)nc(-c2ccccn2)[nH]1,inactive
18,C/C(=N/NC(=O)C(O)(c1ccccc1)c1ccccc1)c1ccc([N+](=O)[O-])o1,inactive
19,CCOC(=O)C1=C(C)NC(=O)NC1c1ccc([N+](=O)[O-])o1 (stereo not given),inactive
20,O=[N+]([O-])c1cc(S(=O)(=O)Nc2cccc(Cl)c2)ccc1N/N=C/c1ccc(N2CCOCC2)cc1,inactive
21,COc1ccccc1CNC(=O)CSc1ccsc1[N+](=O)[O-],inactive
22,O=c1c(-c2cccc([N+](=O)[O-])c2)[n+]([O-])c2ccccc2n1O,inactive
23,O=C(NCC1CCCO1)c1ccc([N+](=O)[O-])o1 (stereo not given),inactive
24,COc1cccc(NC(=O)COc2cccnc2[N+](=O)[O-])c1,inactive

row,SMILES,Potency
1,COc1ccc(CC(NC(C)=O)C(=O)NC2CCN(c3ncccc3[N+](=O)[O-])CC2)cc1 (stereo not given),inactive
2,O=C(N/N=C/c1ccc([N+](=O)[O-])o1)c1ccc2c(c1)OCO2,4.65 µM (active)
3,CC(=O)NC(Cc1ccccc1F)C(=O)NC1CCN(c2ncccc2[N+](=O)[O-])CC1 (stereo not given),inactive
4,O=C(CNC(=O)c1ccccc1F)N/N=C/c1cc(Br)ccc1OCc1ccccc1,inactive
5,Cc1ccc(OCC(=O)c2cc(C)n(C)c2C)c([N+](=O)[O-])n1,inactive
6,COc1ccc(C(=O)C(C)OC(=O)CNC(=O)c2ccco2)cc1 (stereo not given),inactive
7,O=[N+]([O-])c1nn(-c2ccc(Cl)cc2)n(O)c1=NCc1ccncc1,inactive
8,O=[N+]([O-])c1ccc(N2CCN(Cc3ccc([N+](=O)[O-])o3)CC2)cc1,inactive
9,O=[N+]([O-])c1ncn(Cc2c(Cl)cccc2Cl)n1,inactive
10,Cc1cnc([N+](=O)[O-])n1CCOC(=O)c1cccc(F)c1,inactive
11,COc1ccc2c(c1)[n+](=O)c(C(C)=O)c(C)n2[O-],inactive
12,COc1ccccc1C1C([N+](=O)[O-])=CC([N+](=O)[O-])=CN1C (stereo not given),inactive
13,CN(C)CCCn1cnc2c(c1=N)C(c1ccccc1)c1ccc3ccccc3c1O2 (stereo not given),2.07 µM (active)
14,CCOC(=O)c1ccc(NS(C)(=O)=O)cc1,inactive
15,COc1ccc(S(=O)(=O)N2CCN(C(=O)c3ccc([N+](=O)[O-])o3)CC2)cc1,inactive
16,Cc1cc2[nH]c3c(c[n+](C)c4ccccc34)c2cc1C,3.29 µM (active)
17,O=C(COc1cccnc1[N+](=O)[O-])Nc1c(Cl)cccc1Cl,inactive
18,CN(C)c1ccc(N=Nc2ccccc2C(=O)OCC(=O)N2CCCC2)cc1,inactive
19,O=C(c1ccc([N+](=O)[O-])o1)N1CCN(Cc2ccccc2)CC1,inactive
20,Cc1ccc(S(=O)(=O)N2CCN(C(=O)COc3ccc(C)nc3[N+](=O)[O-])CC2)c(C)c1,inactive
21,O=C(Nc1ccc2c(c1)OCCO2)c1cc(-c2ccccn2)nc2ccc(Br)cc12,inactive
22,CC(=O)c1sc(NC(=O)c2ccc(C)c(C)c2)nc1C,inactive
23,O=c1/c(=C/c2ccc(O)c([N+](=O)[O-])c2)sc2nc3ccccc3n12,inactive
